# How the values were obtained:
# Test in all cases: DAPPL (digital affinity profiling via proximity ligation, sequencing); 10 mM Tris-HCl pH 7.5, 50 mM NaCl, 1 mM DTT, 4% glycerol, room temperature, 30 min; GST-TFs on glutathione beads, 16-mer random dsDNA library, 0.1% formaldehyde crosslink after washing; high values mean tight binding
# FLI1 = target: T1, FLI1 (Homo sapiens, UniProt Q01543 1-452); conditions: protein: recombinant; tags: N-terminal GST; dsDNA, one strand shown
# T1 sequence: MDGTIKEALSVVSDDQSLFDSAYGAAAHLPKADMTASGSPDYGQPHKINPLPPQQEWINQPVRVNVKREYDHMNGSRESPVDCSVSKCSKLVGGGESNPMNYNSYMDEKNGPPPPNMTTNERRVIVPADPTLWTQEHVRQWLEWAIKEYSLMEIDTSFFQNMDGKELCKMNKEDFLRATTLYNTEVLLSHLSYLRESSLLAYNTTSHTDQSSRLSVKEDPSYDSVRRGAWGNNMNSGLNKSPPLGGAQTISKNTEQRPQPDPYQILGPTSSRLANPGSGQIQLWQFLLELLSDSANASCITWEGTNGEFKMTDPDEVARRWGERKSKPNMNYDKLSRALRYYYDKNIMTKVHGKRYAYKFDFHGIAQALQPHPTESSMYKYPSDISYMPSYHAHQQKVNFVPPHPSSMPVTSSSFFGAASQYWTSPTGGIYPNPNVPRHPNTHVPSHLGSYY
# Method in brief: (§1)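 After expression in yeast as GST fusions, human transcription factors were bound to glutathione beads, DNA-barcoded and mixed with a tag-only sample. The pools were incubated with 200 nmole of a 16-mer random double-stranded DNA library in Tris/NaCl/DTT/glycerol buffer (30 min, room temperature), washed and crosslinked with 0.1% formaldehyde. Proximity ligation with BsaI/T4 ligase ran for 1 h at 37 °C, before PCR amplification and sequencing on an Illumina NextSeq500. Binding signal is a hexamer's read frequency for a factor divided by its frequency for the tag-only sample.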
# ELK1 = target: T2, ELK1 (Homo sapiens, UniProt P19419 1-428); conditions: protein: recombinant; tags: N-terminal GST; dsDNA, one strand shown
# T2 sequence: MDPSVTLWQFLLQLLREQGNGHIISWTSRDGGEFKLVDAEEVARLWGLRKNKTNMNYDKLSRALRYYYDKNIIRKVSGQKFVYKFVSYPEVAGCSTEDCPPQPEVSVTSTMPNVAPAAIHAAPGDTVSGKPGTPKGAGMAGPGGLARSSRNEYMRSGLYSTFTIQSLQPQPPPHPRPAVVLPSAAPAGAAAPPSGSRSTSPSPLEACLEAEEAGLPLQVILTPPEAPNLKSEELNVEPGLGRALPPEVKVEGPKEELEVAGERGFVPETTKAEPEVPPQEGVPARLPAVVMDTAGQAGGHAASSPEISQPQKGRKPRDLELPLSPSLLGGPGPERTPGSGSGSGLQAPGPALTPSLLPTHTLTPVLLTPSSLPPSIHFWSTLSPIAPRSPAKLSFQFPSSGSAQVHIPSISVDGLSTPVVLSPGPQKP
# Method in brief: as §1
# GABPA = target: T3, GABPA (Homo sapiens, UniProt Q06546 1-454); conditions: protein: recombinant; tags: N-terminal GST; dsDNA, one strand shown
# T3 sequence: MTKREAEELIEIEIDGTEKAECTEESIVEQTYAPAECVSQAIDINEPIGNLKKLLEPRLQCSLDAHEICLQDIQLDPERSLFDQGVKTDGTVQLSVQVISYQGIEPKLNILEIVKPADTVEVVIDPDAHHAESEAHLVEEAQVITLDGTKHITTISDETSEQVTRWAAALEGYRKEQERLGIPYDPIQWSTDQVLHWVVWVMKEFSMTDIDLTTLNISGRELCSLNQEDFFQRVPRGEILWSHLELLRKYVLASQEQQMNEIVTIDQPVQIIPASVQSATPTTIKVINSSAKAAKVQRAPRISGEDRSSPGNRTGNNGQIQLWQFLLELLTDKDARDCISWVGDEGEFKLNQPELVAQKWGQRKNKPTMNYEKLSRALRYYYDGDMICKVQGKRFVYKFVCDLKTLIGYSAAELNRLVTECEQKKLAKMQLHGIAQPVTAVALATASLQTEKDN
# Method in brief: as §1
# ERG = target: T4, ERG (Homo sapiens, UniProt P11308 1-479); conditions: protein: recombinant; tags: N-terminal GST; dsDNA, one strand shown
# T4 sequence: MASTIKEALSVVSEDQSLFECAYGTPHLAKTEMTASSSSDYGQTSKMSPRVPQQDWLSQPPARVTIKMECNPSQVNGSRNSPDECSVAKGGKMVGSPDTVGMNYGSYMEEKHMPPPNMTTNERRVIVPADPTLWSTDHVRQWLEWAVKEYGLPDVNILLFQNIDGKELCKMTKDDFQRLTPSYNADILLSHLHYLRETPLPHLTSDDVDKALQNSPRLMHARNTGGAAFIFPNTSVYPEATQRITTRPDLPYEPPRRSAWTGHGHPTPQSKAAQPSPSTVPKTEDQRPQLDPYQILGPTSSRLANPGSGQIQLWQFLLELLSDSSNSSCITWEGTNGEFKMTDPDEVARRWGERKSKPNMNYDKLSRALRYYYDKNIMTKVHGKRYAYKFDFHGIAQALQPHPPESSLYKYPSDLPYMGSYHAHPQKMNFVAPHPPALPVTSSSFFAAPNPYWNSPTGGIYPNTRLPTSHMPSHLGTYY
# Method in brief: as §1
# ELF1 = ELF1 (Homo sapiens, UniProt P32519 1-619); conditions: protein: recombinant; tags: N-terminal GST; dsDNA, one strand shown
# Method in brief: as §1
# EHF = target: T5, EHF (Homo sapiens, UniProt Q9NZC4 1-300); conditions: protein: recombinant; tags: N-terminal GST; dsDNA, one strand shown
# T5 sequence: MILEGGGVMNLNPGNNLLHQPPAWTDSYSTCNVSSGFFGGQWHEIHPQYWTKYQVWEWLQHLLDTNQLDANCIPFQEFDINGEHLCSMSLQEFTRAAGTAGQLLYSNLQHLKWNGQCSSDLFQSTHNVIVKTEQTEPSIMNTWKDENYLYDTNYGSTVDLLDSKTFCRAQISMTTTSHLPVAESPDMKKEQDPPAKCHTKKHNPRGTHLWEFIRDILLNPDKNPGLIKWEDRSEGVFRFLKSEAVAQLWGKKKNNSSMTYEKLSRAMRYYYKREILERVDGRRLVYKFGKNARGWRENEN
# Method in brief: as §1
# SPI1 = SPI1 (Homo sapiens, UniProt P17947 1-270); conditions: protein: recombinant; tags: N-terminal GST; dsDNA, one strand shown
# Method in brief: as §1
# SPIB = SPIB (Homo sapiens, UniProt Q01892 1-262); conditions: protein: recombinant; tags: N-terminal GST; dsDNA, one strand shown
# Method in brief: as §1
# ELK3 = target: T6, ELK3 (Homo sapiens, UniProt P41970 1-407); conditions: protein: recombinant; tags: N-terminal GST; dsDNA, one strand shown
# T6 sequence: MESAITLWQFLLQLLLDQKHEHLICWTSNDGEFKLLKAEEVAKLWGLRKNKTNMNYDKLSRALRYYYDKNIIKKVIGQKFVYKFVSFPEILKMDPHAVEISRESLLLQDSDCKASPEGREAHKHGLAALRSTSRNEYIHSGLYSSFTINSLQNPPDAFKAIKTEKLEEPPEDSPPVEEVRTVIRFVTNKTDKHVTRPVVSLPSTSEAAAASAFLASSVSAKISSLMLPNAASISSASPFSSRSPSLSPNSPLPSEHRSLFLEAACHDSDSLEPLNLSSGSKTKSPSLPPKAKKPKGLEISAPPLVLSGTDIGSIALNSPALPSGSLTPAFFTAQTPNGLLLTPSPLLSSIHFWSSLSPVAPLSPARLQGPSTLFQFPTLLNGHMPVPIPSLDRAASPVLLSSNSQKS
# Method in brief: as §1
# FEV = target: T7, FEV (Homo sapiens, UniProt Q99581 1-238); conditions: protein: recombinant; tags: N-terminal GST; dsDNA, one strand shown
# T7 sequence: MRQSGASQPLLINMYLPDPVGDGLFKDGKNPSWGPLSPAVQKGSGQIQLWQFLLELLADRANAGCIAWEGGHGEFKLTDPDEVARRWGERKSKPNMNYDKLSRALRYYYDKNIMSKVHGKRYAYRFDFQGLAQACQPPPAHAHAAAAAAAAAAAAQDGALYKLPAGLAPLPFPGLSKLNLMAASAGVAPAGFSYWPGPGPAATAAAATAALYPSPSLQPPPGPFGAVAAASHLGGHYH
# Method in brief: as §1
# ETV5 = ETV5 (Homo sapiens, UniProt P41161 1-510); conditions: protein: recombinant; tags: N-terminal GST; dsDNA, one strand shown
# Method in brief: as §1
# HSF1 = HSF1 (Homo sapiens, UniProt Q00613 1-529); conditions: protein: recombinant; tags: N-terminal GST; chain copies: 3; dsDNA, one strand shown
# Method in brief: as §1
# SPIC = target: T8, SPIC (Homo sapiens, UniProt Q8N5J4 1-248); conditions: protein: recombinant; tags: N-terminal GST; dsDNA, one strand shown
# T8 sequence: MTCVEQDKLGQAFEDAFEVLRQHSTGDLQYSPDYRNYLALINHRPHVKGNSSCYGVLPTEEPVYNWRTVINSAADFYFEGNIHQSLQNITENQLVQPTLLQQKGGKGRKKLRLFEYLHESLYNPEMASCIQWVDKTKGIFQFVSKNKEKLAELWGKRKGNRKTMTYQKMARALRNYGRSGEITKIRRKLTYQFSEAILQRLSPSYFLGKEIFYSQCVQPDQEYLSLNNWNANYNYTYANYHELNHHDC
# Method in brief: as §1
# ELF4 = ELF4 (Homo sapiens, UniProt Q99607 1-663); conditions: protein: recombinant; tags: N-terminal GST; dsDNA, one strand shown
# Method in brief: as §1
# ELK4 = target: T9, ELK4 (Homo sapiens, UniProt P28324-2 1-405); conditions: protein: recombinant; tags: N-terminal GST; dsDNA, one strand shown
# T9 sequence: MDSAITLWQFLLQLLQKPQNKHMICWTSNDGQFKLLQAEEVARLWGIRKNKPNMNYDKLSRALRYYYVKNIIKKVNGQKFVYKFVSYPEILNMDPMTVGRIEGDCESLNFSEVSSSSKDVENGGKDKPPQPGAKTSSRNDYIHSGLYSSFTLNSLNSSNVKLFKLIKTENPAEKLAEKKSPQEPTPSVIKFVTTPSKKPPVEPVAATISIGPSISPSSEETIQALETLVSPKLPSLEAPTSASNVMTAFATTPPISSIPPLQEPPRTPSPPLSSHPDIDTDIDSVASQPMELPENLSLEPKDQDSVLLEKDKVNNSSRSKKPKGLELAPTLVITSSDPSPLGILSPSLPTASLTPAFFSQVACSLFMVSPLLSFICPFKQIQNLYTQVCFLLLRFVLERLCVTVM
# Method in brief: as §1
# ETV2 = target: T10, ETV2 (Homo sapiens, UniProt O00321 1-342); conditions: protein: recombinant; tags: N-terminal GST; dsDNA, one strand shown
# T10 sequence: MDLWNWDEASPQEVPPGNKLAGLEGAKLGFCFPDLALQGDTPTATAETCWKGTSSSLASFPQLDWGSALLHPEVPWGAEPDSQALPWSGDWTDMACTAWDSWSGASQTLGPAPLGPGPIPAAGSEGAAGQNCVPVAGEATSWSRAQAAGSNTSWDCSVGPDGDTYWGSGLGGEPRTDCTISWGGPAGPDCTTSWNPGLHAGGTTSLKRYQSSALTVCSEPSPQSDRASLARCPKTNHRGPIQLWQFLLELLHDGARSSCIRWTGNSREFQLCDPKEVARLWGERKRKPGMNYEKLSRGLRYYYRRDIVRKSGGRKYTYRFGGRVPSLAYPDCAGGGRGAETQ
# Method in brief: as §1
# ELF3 = target: T11, ELF3 (Homo sapiens, UniProt P78545 1-371); conditions: protein: recombinant; tags: N-terminal GST; dsDNA, one strand shown
# T11 sequence: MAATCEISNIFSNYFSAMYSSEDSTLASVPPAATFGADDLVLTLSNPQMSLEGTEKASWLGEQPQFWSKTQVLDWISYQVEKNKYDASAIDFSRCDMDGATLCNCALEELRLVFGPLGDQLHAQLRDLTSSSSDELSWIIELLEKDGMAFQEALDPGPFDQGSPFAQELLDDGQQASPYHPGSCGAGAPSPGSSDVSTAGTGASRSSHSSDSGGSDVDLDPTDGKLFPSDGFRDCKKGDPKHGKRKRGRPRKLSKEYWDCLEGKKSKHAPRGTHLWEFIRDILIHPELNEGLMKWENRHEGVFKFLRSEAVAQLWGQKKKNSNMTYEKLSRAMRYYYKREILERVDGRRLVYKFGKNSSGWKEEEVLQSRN
# Method in brief: as §1
# CRX = CRX (Homo sapiens, UniProt O43186 1-299); conditions: protein: recombinant; tags: N-terminal GST; dsDNA, one strand shown
# Method in brief: as §1
# ETV1 = ETV1 (Homo sapiens, UniProt P50549 1-477); conditions: protein: recombinant; tags: N-terminal GST; dsDNA, one strand shown
# Method in brief: as §1
# ETV5, sequence (P41161 whole entry): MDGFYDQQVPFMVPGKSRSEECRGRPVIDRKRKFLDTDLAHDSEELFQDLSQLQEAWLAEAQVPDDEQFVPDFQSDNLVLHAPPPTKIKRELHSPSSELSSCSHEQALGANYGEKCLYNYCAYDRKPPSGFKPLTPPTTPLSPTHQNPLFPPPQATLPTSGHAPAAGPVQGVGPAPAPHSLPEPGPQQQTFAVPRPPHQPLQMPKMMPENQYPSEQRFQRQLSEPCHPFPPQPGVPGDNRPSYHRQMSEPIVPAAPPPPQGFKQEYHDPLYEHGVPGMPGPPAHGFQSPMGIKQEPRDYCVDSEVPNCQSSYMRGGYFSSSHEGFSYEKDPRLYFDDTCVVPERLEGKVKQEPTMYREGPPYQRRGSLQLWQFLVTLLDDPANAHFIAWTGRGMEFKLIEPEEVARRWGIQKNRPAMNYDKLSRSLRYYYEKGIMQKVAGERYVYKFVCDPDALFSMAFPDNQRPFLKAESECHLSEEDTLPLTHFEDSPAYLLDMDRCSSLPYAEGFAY
# ELF1, sequence (P32519 whole entry): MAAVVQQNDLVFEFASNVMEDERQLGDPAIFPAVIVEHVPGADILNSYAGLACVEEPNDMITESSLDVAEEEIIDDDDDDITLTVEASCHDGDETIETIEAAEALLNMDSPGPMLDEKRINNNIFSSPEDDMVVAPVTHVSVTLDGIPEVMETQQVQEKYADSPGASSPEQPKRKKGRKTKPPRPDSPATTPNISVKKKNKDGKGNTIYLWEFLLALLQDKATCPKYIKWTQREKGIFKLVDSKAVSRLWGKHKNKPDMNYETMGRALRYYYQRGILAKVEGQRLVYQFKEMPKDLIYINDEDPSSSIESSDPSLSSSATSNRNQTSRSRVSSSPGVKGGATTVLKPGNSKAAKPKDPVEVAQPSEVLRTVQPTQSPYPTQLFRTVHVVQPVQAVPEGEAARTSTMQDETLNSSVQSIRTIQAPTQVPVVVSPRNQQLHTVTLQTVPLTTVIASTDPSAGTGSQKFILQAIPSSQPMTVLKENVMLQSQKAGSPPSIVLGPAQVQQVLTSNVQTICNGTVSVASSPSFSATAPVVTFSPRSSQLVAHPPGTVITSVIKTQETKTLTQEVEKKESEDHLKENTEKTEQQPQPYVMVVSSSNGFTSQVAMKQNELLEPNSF
# HSF1, sequence (Q00613 whole entry): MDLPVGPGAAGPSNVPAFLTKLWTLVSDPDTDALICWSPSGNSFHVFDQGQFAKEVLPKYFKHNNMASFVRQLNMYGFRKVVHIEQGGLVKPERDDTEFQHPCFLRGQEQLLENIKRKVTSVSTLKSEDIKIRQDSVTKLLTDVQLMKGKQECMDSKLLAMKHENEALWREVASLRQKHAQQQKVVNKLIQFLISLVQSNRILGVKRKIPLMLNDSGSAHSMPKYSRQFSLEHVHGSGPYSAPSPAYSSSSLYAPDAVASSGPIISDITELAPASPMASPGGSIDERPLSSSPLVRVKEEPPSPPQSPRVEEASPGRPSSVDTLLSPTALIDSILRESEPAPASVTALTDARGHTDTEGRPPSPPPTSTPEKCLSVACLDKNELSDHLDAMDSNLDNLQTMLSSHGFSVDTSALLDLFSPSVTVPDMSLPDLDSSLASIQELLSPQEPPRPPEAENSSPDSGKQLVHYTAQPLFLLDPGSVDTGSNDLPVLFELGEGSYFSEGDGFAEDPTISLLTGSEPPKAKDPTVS
# ELF4, sequence (Q99607 whole entry): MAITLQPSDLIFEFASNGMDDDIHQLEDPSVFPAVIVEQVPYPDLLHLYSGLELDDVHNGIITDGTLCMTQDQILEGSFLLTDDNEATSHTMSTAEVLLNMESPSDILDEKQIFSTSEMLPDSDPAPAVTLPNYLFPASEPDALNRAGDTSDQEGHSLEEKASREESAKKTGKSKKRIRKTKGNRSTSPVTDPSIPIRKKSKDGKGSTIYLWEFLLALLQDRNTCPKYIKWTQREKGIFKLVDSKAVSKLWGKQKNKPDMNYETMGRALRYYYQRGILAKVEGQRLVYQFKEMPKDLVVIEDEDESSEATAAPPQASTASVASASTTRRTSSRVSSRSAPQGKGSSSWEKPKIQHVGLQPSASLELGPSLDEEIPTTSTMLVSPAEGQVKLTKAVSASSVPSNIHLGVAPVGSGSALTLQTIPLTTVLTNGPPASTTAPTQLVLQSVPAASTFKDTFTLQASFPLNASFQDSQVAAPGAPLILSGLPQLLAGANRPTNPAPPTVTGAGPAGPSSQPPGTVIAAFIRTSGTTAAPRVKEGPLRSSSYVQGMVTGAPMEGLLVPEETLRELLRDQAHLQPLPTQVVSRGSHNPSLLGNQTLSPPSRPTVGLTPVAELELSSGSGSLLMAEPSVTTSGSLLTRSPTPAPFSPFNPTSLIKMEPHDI
# ETV1, sequence (P50549 whole entry): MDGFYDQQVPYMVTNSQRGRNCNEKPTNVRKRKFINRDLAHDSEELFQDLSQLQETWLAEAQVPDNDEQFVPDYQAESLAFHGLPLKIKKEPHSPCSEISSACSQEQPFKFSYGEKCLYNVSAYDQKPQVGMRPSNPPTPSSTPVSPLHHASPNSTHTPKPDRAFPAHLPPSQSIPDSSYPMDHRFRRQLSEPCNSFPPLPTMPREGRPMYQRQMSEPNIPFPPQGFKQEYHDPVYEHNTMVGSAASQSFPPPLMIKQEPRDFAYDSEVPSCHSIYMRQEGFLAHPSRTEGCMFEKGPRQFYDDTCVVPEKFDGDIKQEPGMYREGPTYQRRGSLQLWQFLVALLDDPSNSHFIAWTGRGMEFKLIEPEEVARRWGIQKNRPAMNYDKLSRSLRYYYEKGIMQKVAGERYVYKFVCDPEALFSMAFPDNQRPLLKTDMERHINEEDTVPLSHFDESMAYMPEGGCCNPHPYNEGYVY
# CRX, sequence (O43186 whole entry): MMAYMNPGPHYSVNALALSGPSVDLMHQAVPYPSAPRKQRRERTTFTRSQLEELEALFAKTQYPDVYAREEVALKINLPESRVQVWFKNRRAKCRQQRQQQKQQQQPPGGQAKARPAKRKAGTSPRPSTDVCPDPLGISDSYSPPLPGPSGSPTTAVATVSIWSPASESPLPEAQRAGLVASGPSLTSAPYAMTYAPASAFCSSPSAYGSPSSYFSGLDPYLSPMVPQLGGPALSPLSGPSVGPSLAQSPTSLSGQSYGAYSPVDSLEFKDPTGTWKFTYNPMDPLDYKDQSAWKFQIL
# SPIB, sequence (Q01892 whole entry): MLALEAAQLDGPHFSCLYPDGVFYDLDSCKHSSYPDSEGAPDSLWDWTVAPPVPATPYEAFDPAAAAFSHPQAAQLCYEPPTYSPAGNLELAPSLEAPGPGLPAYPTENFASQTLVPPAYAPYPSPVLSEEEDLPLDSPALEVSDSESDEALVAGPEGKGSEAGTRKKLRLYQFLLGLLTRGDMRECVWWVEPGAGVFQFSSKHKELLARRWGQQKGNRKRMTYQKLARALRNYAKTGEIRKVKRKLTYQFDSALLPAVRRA
sequence,measurement,setting,value
AAATCC,binding signal,FLI1,"1.54 fold enrichment (6-mer frequency, TF over GST control)"
same,binding signal,ELK1,"1.66 fold enrichment (6-mer frequency, TF over GST control)"
same,binding signal,GABPA,"1.5 fold enrichment (6-mer frequency, TF over GST control)"
same,binding signal,ERG,"1.81 fold enrichment (6-mer frequency, TF over GST control)"
same,binding signal,ELF1,"1.59 fold enrichment (6-mer frequency, TF over GST control)"
same,binding signal,EHF,"1.58 fold enrichment (6-mer frequency, TF over GST control)"
same,binding signal,SPI1,"1.5 fold enrichment (6-mer frequency, TF over GST control)"
same,binding signal,SPIB,"1.65 fold enrichment (6-mer frequency, TF over GST control)"
same,binding signal,ELK3,"1.53 fold enrichment (6-mer frequency, TF over GST control)"
same,binding signal,FEV,"2.56 fold enrichment (6-mer frequency, TF over GST control)"
same,binding signal,ETV5,"1.64 fold enrichment (6-mer frequency, TF over GST control)"
same,binding signal,HSF1,"1.9 fold enrichment (6-mer frequency, TF over GST control)"
same,binding signal,SPIC,"1.5 fold enrichment (6-mer frequency, TF over GST control)"
same,binding signal,ELF4,"1.51 fold enrichment (6-mer frequency, TF over GST control)"
same,binding signal,ELK4,"1.47 fold enrichment (6-mer frequency, TF over GST control)"
same,binding signal,ETV2,"1.45 fold enrichment (6-mer frequency, TF over GST control)"
same,binding signal,ELF3,"1.34 fold enrichment (6-mer frequency, TF over GST control)"
same,binding signal,CRX,"2.53 fold enrichment (6-mer frequency, TF over GST control)"
same,binding signal,ETV1,"1.58 fold enrichment (6-mer frequency, TF over GST control)"

# From article PMC7862700, “An all-to-all approach to the identification of sequence-specific readers for epigenetic DNA modifications on cytosine”
